# Measured values taken from PubChem BioAssay (EPA / NIEHS).
# Inconclusive results are not listed. Activity calls are given as the source filed them. The calls were made as follows: active = hit-call score of the fitted dose curve at least 0.9, where 1 is the maximum; inconclusive = response in the unintended direction; inactive = score below 0.9.
# Assays:
# [1] = molecular target: rat Adrenergic Receptor, Alpha 2 (Adra2), Non-selective Binding, Adra2a (gene 25083) (UniProt P22909); assay: NVS_GPCR_rAdra2_NonSelective: NovaScreen (NVS) G Protein-Coupled Receptor Assay for rat Adrenergic Receptor, Alpha 2 (Adra2), Non-selective Binding (AID 2283299)
# Chain of rat Adrenergic Receptor, Alpha 2 (Adra2), Non-selective Binding, Adra2a (gene 25083) (P22909 whole entry, looked up): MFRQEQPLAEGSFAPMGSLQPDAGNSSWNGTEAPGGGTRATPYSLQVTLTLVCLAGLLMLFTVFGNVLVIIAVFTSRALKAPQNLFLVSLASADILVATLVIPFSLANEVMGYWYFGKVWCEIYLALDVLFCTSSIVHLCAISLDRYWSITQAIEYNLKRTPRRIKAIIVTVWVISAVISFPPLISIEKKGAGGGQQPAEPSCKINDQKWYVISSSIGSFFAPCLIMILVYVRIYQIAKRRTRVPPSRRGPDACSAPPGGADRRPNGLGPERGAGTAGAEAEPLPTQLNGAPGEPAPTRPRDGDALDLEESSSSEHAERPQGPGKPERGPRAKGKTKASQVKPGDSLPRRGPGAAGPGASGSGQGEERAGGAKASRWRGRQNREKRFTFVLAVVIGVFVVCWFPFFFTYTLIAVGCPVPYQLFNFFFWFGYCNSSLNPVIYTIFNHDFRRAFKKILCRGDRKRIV
# Experimental: (§1) NVS_GPCR_rAdra2_NonSelective is a biochemical, single-readout assay that uses extracted gene-proteins from Rat cortical membranes in a tissue-based cell-free assay. Measurements were taken 1.25 hours after chemical dosing in a 48-well plate.NVS_GPCR_rAdra2_NonSelective is one of one assay component(s) measured or calculated from the NVS_GPCR_rAdra2_NonSelective assay. It is designed to make measurements of radioligand binding, a form of binding reporter, as detected with scintillation counting signals by Filter-based radiodetection technology.Data from the assay component NVS_GPCR_rAdra2_NonSelective was analyzed into 1 assay endpoint. This assay endpoint, NVS_GPCR_rAdra2_NonSelective, was analyzed in the positive analysis fitting direction relative to DMSO as the negative control and baseline of activity. Using a type of binding reporter, loss-of-signal activity can be used to understand changes in the binding as they relate to the gene Adra2a. Furthermore, this assay endpoint can be referred to as a primary readout, because the performed assay has only produced 1 assay endpoint. To generalize the intended target to other relatable targets, this assay endpoint is annotated to the gpcr intended target family, where the subfamily is rhodopsin-like receptor.
# (§2) Binding assays used specific radioligands (tritiated, iodinated) with non-radioactive competitive displacement ligands in agonist or antagonist protocols (as indicated) and various reference compounds and inhibitors to titrate specific binding to receptors and transporters. Most enzyme assays (CYPs, kinases, phosphatases, proteases, HDACs) used recombinant protein and specific substrates (fluorescence mostly, some colorimetric and radioactive) and inhibitors, followed by a biochemical separation of substrate and product. All assays for the biochemical HTS were initially run in duplicate at a single concentration (10 uM for CYP450 assays and 25 uM for all others). […] Each assay was run with positive and negative controls, and concurrent controls on every plate. The follow-up (secondary) screen tested active chemical-pairs in concentration series, as well as a few additional assays not tested in the primary screen, some selected negative inactives, and several cases re-run in the concentration series for confirmatory purposes.
# Adra2b (gene 24174) = Adra2b (gene 24174) (UniProt P19328); assay: NVS_GPCR_rmAdra2B: NovaScreen (NVS) G Protein-Coupled Receptor Assay for hybird cells Adrenergic, Alpha 2B Receptor (Adra2B) (AID 2283306)
# Chain of Adra2b (gene 24174) (P19328 whole entry, looked up): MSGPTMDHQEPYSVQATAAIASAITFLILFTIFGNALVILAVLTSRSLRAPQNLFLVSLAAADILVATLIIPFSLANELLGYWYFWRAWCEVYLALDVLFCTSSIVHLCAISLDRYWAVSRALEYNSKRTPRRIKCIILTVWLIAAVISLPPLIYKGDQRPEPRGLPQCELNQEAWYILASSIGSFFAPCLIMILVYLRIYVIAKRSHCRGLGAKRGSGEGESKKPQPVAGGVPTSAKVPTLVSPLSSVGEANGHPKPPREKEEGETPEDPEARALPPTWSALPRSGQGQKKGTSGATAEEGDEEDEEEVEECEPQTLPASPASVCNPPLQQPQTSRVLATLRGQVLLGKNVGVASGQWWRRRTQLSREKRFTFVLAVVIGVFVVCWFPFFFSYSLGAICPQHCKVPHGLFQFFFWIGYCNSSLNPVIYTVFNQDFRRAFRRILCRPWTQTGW
# Experimental: as §1, with “NVS_GPCR_rmAdra2B” for “NVS_GPCR_rAdra2_NonSelective”, “neuroglioma/blastoma hybrid cells” for “Rat cortical membranes”, “1 hour” for “1.25 hours”, “plate.NVS_GPCR_rmAdra2B” for “plate.NVS_GPCR_rAdra2_NonSelective”, “NVS_GPCR_rmAdra2B,” for “NVS_GPCR_rAdra2_NonSelective,”, “Adra2b.” for “Adra2a.”
# as §2
# [2] = molecular target: rat Neurokinin-3 Receptor (NK3), Tacr3 (gene 24808) (UniProt P16177); assay: NVS_GPCR_rNK3: NovaScreen (NVS) G Protein-Coupled Receptor Assay for rat Neurokinin-3 Receptor (NK3) (AID 2283310)
# Chain of rat Neurokinin-3 Receptor (NK3), Tacr3 (gene 24808) (P16177 whole entry, looked up): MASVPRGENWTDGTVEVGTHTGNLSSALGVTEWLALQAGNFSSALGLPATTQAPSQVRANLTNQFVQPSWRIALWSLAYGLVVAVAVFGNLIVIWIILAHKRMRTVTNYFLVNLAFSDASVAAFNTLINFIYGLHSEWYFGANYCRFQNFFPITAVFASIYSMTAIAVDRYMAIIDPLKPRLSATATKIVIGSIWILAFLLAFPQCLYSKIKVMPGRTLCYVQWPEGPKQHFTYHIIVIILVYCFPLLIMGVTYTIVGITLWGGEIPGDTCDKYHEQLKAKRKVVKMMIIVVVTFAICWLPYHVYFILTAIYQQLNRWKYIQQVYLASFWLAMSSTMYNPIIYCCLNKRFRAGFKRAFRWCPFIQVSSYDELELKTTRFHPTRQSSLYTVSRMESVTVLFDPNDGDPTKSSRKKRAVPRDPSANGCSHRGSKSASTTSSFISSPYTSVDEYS
# Procedure, shortened: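 Rat cortical membranes; radioligand binding with filtration and scintillation counting, 2 h after dosing. Primary screen in duplicate at 25 uM, then concentration-response up to 50 uM; loss of binding signal relative to DMSO.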
# [3] = molecular target: rat Opioid Receptor, Non-selective Sodium (Na+) Binding, Oprm1 (gene 25601) (UniProt P33535); assay: NVS_GPCR_rOpiate_NonSelectiveNa: NovaScreen (NVS) G Protein-Coupled Receptor Assay for rat Opioid Receptor, Non-selective Sodium (Na+) Binding (AID 2283311)
# Chain of rat Opioid Receptor, Non-selective Sodium (Na+) Binding, Oprm1 (gene 25601) (P33535 whole entry, looked up): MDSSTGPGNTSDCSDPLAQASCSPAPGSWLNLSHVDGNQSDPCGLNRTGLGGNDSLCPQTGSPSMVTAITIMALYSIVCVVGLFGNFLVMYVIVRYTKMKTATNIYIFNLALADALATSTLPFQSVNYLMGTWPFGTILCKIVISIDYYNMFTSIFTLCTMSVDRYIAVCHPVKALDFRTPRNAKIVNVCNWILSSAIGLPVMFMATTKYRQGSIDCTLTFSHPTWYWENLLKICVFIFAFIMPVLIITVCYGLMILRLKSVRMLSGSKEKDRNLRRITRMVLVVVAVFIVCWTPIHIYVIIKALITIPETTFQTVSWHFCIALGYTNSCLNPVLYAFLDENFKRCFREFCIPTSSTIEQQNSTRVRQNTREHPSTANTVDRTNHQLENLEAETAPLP
# Procedure, shortened: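 Rat forebrain membranes, radioligand displacement with filter scintillation counting, 1.5 h incubation. Screened in duplicate at 25 µM; hits then run in concentration-response up to 50 µM; loss of binding fitted versus DMSO.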
# [4] = molecular target: rat Somatostatin Receptor (SST), Sstr1 (gene 25033) (UniProt P28646); assay: NVS_GPCR_rSST: NovaScreen (NVS) G Protein-Coupled Receptor Assay for rat Somatostatin Receptor (SST) (AID 2283314)
# Chain of rat Somatostatin Receptor (SST), Sstr1 (gene 25033) (P28646 whole entry, looked up): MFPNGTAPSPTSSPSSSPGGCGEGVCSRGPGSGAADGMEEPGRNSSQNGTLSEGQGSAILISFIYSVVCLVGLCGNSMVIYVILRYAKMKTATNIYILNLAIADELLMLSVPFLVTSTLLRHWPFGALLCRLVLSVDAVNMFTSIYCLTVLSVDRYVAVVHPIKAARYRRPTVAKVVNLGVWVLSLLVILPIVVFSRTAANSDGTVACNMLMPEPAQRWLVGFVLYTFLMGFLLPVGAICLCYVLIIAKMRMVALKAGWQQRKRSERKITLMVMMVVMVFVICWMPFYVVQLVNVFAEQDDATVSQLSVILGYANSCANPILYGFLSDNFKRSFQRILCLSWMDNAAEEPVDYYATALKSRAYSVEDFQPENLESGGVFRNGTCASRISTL
# Experimental: as §1, with “NVS_GPCR_rSST” for “NVS_GPCR_rAdra2_NonSelective”, “forebrain” for “cortical”, “1 hour” for “1.25 hours”, “96-well plate.NVS_GPCR_rSST” for “48-well plate.NVS_GPCR_rAdra2_NonSelective”, “NVS_GPCR_rSST,” for “NVS_GPCR_rAdra2_NonSelective,”, “Sstr1.” for “Adra2a.”
# Binding assays used specific radioligands (tritiated, iodinated) with non-radioactive competitive displacement ligands in agonist or antagonist protocols (as indicated) and various reference compounds and inhibitors to titrate specific binding to receptors and transporters. Most enzyme assays (CYPs, kinases, phosphatases, proteases, HDACs) used recombinant protein and specific substrates (fluorescence mostly, some colorimetric and radioactive) and inhibitors, followed by a biochemical separation of substrate and product. All assays for the biochemical HTS were initially run in duplicate at a single concentration (10 uM for CYP450 assays and 25 uM for all others). Assay-chemical combinations meeting a pre-defined threshold (e.g., 30% inhibition and other criteria defined below) were then run in singleton concentration-response format with maximum concentration of 20 uM for CYPs and 50 uM for all others. Each assay was run with positive and negative controls, and concurrent controls on every plate. The follow-up (secondary) screen tested active chemical-pairs in concentration series, as well as a few additional assays not tested in the primary screen, some selected negative inactives, and several cases re-run in the concentration series for confirmatory purposes.
# [5] = molecular target: rat Vasopressin 1 Receptor (V1), Avpr1a (gene 25107) (UniProt P30560); assay: NVS_GPCR_rV1: NovaScreen (NVS) G Protein-Coupled Receptor Assay for rat Vasopressin 1 Receptor (V1) (AID 2283316)
# Chain of rat Vasopressin 1 Receptor (V1), Avpr1a (gene 25107) (P30560 whole entry, looked up): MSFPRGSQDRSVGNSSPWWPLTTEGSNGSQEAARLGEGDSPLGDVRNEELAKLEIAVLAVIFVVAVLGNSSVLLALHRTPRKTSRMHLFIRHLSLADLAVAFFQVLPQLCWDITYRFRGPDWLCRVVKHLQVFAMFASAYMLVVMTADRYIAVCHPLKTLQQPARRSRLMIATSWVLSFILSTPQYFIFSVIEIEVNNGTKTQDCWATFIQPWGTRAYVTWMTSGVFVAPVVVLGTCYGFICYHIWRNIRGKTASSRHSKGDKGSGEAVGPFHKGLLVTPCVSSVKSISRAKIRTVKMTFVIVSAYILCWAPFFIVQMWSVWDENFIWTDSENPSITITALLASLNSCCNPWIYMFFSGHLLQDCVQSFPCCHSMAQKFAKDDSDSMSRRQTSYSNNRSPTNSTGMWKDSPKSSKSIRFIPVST
# Procedure, shortened: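 Radioligand binding on rat liver membranes, 1.5 h incubation, filter-based scintillation counting. Single 25 uM screen in duplicate; chemicals meeting threshold (e.g. 30% inhibition) run in concentration-response up to 50 uM.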
# [6] = molecular target: rat Neurokinin-1 Receptor (NK1), Tacr1 (gene 24807) (UniProt P14600); assay: NVS_GPCR_rNK1: NovaScreen (NVS) G Protein-Coupled Receptor Assay for rat Neurokinin-1 Receptor (NK1) (AID 2283309)
# Chain of rat Neurokinin-1 Receptor (NK1), Tacr1 (gene 24807) (P14600 whole entry, looked up): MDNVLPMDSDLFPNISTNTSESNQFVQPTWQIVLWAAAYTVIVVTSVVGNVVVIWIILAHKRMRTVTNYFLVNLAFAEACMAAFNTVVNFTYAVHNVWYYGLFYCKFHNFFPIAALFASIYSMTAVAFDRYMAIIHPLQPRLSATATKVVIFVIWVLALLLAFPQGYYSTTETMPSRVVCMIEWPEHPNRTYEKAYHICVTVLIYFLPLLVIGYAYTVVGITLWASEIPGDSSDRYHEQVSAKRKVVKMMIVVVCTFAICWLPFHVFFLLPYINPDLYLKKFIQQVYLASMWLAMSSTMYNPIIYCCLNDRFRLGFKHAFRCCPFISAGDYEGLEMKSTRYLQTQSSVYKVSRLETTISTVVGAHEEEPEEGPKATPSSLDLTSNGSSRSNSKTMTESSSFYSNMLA
# Procedure, shortened: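 Rat submaxillary gland membranes; radioligand displacement read by filter-based scintillation counting after 1 h. Primary screen in duplicate at 25 uM; actives retested in concentration series; loss of binding fitted versus DMSO.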
# [7] = molecular target: rat Histamine Receptor (H3), Hrh3 (gene 85268) (UniProt Q9QYN8); assay: NVS_GPCR_rH3: NovaScreen (NVS) G Protein-Coupled Receptor Assay for rat Histamine Receptor (H3) (AID 2283303)
# Chain of rat Histamine Receptor (H3), Hrh3 (gene 85268) (Q9QYN8 whole entry, looked up): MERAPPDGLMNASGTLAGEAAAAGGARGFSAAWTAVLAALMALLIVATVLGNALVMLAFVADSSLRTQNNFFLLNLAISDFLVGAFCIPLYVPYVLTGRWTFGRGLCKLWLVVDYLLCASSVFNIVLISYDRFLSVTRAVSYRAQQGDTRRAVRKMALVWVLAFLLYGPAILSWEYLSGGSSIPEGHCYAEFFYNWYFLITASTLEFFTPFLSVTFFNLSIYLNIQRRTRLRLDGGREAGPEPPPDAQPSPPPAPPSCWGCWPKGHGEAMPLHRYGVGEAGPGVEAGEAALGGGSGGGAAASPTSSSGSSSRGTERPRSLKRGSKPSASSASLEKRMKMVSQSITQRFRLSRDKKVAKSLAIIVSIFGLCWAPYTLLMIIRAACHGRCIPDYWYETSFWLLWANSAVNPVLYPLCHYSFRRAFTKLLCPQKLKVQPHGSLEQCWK
# Procedure, shortened: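 Rat forebrain membranes incubated 1 h with compound; radioligand displacement measured by filter-based scintillation counting. Single-concentration duplicates at 25 µM, then concentration-response up to 50 µM, relative to DMSO.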
smiles,measurement,setting,value
COc1ccc(OC(F)(F)F)cc1CN[C@H]1CCCN[C@H]1c1ccccc1,AC50,[1],13.1 µM (active)
same,AC50,Adra2b (gene 24174),9.2 µM (active)
same,AC50,[2],12.5 µM (active)
same,outcome,[3],inactive
same,AC50,[4],8.11 µM (active)
same,outcome,[5],inactive
Cc1c(C)c2c(c(C)c1O)CCC(C)(COc1ccc(CC3SC(=O)NC3=O)cc1)O2 (centres undefined),outcome,[3],inactive
CSc1ccc(Oc2ccc(S(N)(=O)=O)cc2CN(C)C)cc1C,AC50,[1],10.6 µM (active)
same,AC50,Adra2b (gene 24174),1.74 µM (active)
same,AC50,[6],25 µM (active)
same,AC50,[3],3.74 µM (active)
O=C1OC(c2ccc(O)cc2)(c2ccc(O)cc2)c2ccccc21,AC50,[3],0.604 µM (active)
CCCCCCC(C=O)=Cc1ccccc1,outcome,[4],inactive
NC(=Nc1ccccc1)Nc1ccccc1,outcome,[1],inactive
same,AC50,Adra2b (gene 24174),11.7 µM (active)
CO[C@@H]1COCC[C@@H]1N[C@@H]1CC[C@@](C(=O)N2CCc3ncc(C(F)(F)F)cc3C2)(C(C)C)C1,outcome,[5],inactive
CCCCCCCCCC[N+](C)(C)[O-],outcome,[2],inactive
CN(C)C(=O)NC1(c2ccccc2)CCN(CC[C@@]2(c3ccc(F)c(F)c3)CN(C(=O)c3ccccc3)CCO2)CC1,outcome,[6],inactive
same,outcome,[2],inactive
same,AC50,[3],3.23 µM (active)
O=C(N[C@@H](c1ccccc1)[C@@H]1CCCCN1)c1cccc(C(F)(F)F)c1Cl,AC50,[1],39.2 µM (active)
same,outcome,[7],inactive
same,AC50,[3],31.4 µM (active)
same,AC50,[4],6.67 µM (active)
CN(C)CCCN1c2ccccc2Sc2ccc(Cl)cc21,AC50,[6],25 µM (active)
same,AC50,[3],9.16 µM (active)
CCC(C)N(C)C(=O)c1cc2ccccc2c(-c2ccccc2Cl)n1 (centres undefined),AC50,[2],6.96 µM (active)
same,AC50,[5],7.4 µM (active)
CC(C)(C)c1ccccc1,outcome,[3],inactive
